High-throughput results from PubChem BioAssay.
BJeLR viability: BJeLR cell viability loss | actives 0.17% (n = 300,000) | inhibition, % (concentration not given with the values) | BJeLR (HRASV12) viability, CellTiter-Glo ATP luminescence, 48 h; in the data active = inhibition above about 50%
Mtb betalactam: beta-lactam sensitization of Mtb H37Rv; inhibition, % at 25 µM; actives 0.27% (n = 330,000); M. tuberculosis H37Rv growth with meropenem, percent inhibition;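 also: growth measured after seven days incubation then overnight dye step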
Yp Topo-I inh: Y. pestis Topo-I inhibition via cleavage products; Y. pestis Topo-I cleavage product accumulation, plate reader; activity, % at 10 µM; actives 0.064% (n = 360,000); in the data active = activity above about 50%, passing the limit was not always enough
RecA intein inh: inhibitors of M. tuberculosis RecA intein splicing | actives 0.75% (n = 290,000) | inhibition, % (test concentration not listed) | P9WHJ3 | cell-free RecA intein splicing, fluorescence | AID 2221; in the data active = inhibition above about 30%
Target sequence (P9WHJ3 whole entry, looked up): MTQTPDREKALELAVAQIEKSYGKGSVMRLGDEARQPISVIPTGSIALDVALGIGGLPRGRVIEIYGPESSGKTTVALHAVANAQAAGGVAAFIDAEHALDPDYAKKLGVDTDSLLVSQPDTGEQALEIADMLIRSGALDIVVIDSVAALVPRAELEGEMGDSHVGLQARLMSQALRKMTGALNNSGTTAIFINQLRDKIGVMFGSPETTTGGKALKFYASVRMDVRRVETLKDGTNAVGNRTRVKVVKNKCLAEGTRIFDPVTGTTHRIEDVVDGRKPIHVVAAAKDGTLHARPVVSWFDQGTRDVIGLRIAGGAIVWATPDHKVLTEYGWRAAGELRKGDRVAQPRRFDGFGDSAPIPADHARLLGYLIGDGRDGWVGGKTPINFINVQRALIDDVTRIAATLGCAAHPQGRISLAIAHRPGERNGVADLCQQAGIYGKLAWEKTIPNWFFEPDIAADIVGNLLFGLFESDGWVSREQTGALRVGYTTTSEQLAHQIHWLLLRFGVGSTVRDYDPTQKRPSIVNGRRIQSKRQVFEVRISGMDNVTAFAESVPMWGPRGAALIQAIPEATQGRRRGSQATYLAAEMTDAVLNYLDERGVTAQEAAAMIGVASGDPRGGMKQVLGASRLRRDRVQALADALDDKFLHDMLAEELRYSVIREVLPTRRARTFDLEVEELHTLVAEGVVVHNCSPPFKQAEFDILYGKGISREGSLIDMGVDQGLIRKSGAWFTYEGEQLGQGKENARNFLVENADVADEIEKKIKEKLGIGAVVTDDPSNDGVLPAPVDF
CCHFV vOTU inh: blocks the CCHF virus ovarian tumor domain protease; CCHFV vOTU protease, Pep-AMC fluorescence; inhibition, % at 11.5 µM; actives 0.55% (n = 370,000); AID 651958; in the data active = inhibition above about 30%
Mtb BioA inh: blocks M. tuberculosis BioA enzyme activity | actives 0.096% (n = 360,000) | AID 602481 | inhibition, % at 9.99 µM | purified M. tuberculosis BioA enzyme, plate reader; in the data active = inhibition above about 40%
GFP chromo cs: counter-screen GFP chromophore formation inhibition. shares compounds with RecA intein inh. EC50, µM. AID 434968. actives 83% (n = 2,100). cell-free GFP chromophore formation, fluorescence
Large screens that a line does not name were inactive (follow-up assays come after a bar, where shown). Sampled rows, rich in hits. Any-hit rate of the full collection: about 1.1%. Unless noted, no rule for the calls is given here.

CC1=NN(c2ccc(S(=O)(=O)O)cc2C)C(=O)C1	RecA intein inh 91 (no result: Mtb BioA inh) | GFP chromo cs 18
Cc1cccc(NC(=O)C2CCCN(c3cnccn3)C2)c1 (stereo unspecified)	none
C/C(CC(=O)Nc1cccnc1)=N\NC(=O)c1ccc([N+](=O)[O-])c(Cl)c1	RecA intein inh 61 (no result: Mtb BioA inh) | GFP chromo cs 35
CCOc1cc(C(c2c(C)[nH][nH]c2=O)c2c(C)[nH][nH]c2=O)ccc1OCc1ccc([N+](=O)[O-])cc1	RecA intein inh 99.1 | GFP chromo cs 0.326
O=[N+]([O-])c1c(NCc2ccco2)ccc2nonc12	RecA intein inh 42 | GFP chromo cs 20
CCOc1cc(C(c2c(C)[nH][nH]c2=O)c2c(C)[nH][nH]c2=O)ccc1OS(=O)(=O)c1ccc(C)cc1	RecA intein inh 97 | GFP chromo cs 0.49
CCCCN1C[C@@H](COCc2ccccc2)Oc2cccc(F)c2S1(=O)=O	none (no result: BJeLR viability, Mtb betalactam, Yp Topo-I inh, RecA intein inh, Mtb BioA inh)
COc1ccc(C(=O)CC(=O)C(=O)Nc2cc(C)ccc2C)cc1	none
O=C(Oc1ccccc1C(=O)Nc1ccccc1)c1ccccc1Br	RecA intein inh 54 | GFP chromo cs 36
C[C@@H]1CCCCO[C@H](CN(C)C)[C@H](C)CN([C@H](C)CO)C(=O)c2cc(NS(=O)(=O)c3ccc(Cl)cc3)ccc2O1	none (no result: BJeLR viability, Mtb betalactam, Yp Topo-I inh, RecA intein inh, CCHFV vOTU inh)
[O-][n+]1c2c(nc3c1-c1ccccc1C3O)CCCC2 (stereo unspecified)	RecA intein inh 41 (no result: Yp Topo-I inh, CCHFV vOTU inh, Mtb BioA inh) | GFP chromo cs 33
Cc1[nH][nH]c(=O)c1C(c1cc2c(cc1Br)OCO2)c1c(C)[nH][nH]c1=O	RecA intein inh 94.7 (no result: Mtb BioA inh) | GFP chromo cs 0.725
CC(=O)N1CC[C@H]2[C@@H]1c1cc(-c3cccc(F)c3)ccc1N(C)[C@H]2CO	none (no result: BJeLR viability, Mtb betalactam, Yp Topo-I inh, RecA intein inh, CCHFV vOTU inh)
C[C@@H]1CN([C@@H](C)CO)C(=O)c2cc(C#CCN(C)C)cnc2O[C@H]1CN(C)Cc1ccccn1	none (no result: BJeLR viability, Mtb betalactam, Yp Topo-I inh, RecA intein inh, CCHFV vOTU inh)
CCOc1cc(C(c2c(C)[nH][nH]c2=O)c2c(C)[nH][nH]c2=O)ccc1OC(=O)c1cccc([N+](=O)[O-])c1	RecA intein inh 92.1 | GFP chromo cs 0.441
C[C@@H]1CN([C@H](C)CO)C(=O)Cc2cc(NC(=O)C3CC3)ccc2O[C@H]1CN(C)S(=O)(=O)c1cn(C)cn1	none (no result: BJeLR viability, Mtb betalactam, Yp Topo-I inh, RecA intein inh, CCHFV vOTU inh)
CCCC(=O)Nc1ccc2c(c1)C(=O)N(C)[C@H]1CC[C@@H](CC(=O)Nc3cn(C)nc3C)O[C@@H]1CO2	none (no result: BJeLR viability, Mtb betalactam, Yp Topo-I inh, RecA intein inh, CCHFV vOTU inh)
CC1Cc2nc(SCC(=O)N3CCN(c4ccccc4)CC3)n(C)c(=O)c2S1 (stereo unspecified)	none
c1ccc(CCNCc2cccs2)cc1	RecA intein inh 33.0 | GFP chromo cs inactive
Cc1cc(C)n(-c2ccc([N+](=O)[O-])cc2)n1	RecA intein inh 43 | GFP chromo cs inactive
Cc1ccc(C2NC(=O)NC(O)(C(F)(F)F)C2C(=O)c2ccccc2)o1 (stereo unspecified)	none
COc1ccc(N2C(=O)CC(N(CCc3ccccc3)C(=O)/C=C/C(=O)O)C2=O)cc1 (stereo unspecified)	none (no result: Mtb BioA inh) | GFP chromo cs inactive
CS(=O)(=O)N1C[C@H](O)COC[C@H]2O[C@@H](CC(=O)NCc3ccccc3)CC[C@@H]21	none (no result: BJeLR viability, Mtb betalactam, Yp Topo-I inh, RecA intein inh, CCHFV vOTU inh)
O=C(Nc1ccccc1)N[C@@H]1CC[C@H](CCn2cc(C3(O)CCCC3)nn2)O[C@H]1CO	none (no result: BJeLR viability, Mtb betalactam, Yp Topo-I inh, RecA intein inh, CCHFV vOTU inh)
CCCCCCCCCCC[N+](C)(C)CC/C=C1/c2ccccc2Sc2ccc(Cl)cc21	RecA intein inh 63 (no result: CCHFV vOTU inh) | GFP chromo cs 9.5
CCOc1cc(C2C(C#N)=C(N)Oc3n[nH]c(-c4ccccc4)c32)ccc1O (stereo unspecified)	RecA intein inh 83 | GFP chromo cs 6.4
COc1ccc(C2=NN(C(=O)/C=C/c3ccccc3)C(c3ccccc3)C2)c(OC(C)=O)c1 (stereo unspecified)	RecA intein inh 36 | GFP chromo cs inactive
CN(C)c1ccc2c(c1)[C@@H]1C[C@H](CC(=O)NCc3ccccc3)O[C@@H](CO)[C@@H]1O2	none (no result: BJeLR viability, Mtb betalactam, Yp Topo-I inh, RecA intein inh, CCHFV vOTU inh)
CCOc1ccccc1C1C(C#N)=C(N)Oc2n[nH]c(CC)c21 (stereo unspecified)	RecA intein inh 32 | GFP chromo cs 33
C[C@H]1CN([C@@H](C)CO)C(=O)c2cccc(NS(=O)(=O)c3cccs3)c2O[C@@H]1CN(C)C(=O)NC1CCCCC1	none (no result: BJeLR viability, Mtb betalactam, Yp Topo-I inh, RecA intein inh, CCHFV vOTU inh)
O=[N+]([O-])c1c(Nc2ccccc2)ccc2nonc12	none
